The full ranking holds about 33,000 sequences; the median of “E-score (-0.5 to 0.5)” is about -0.054, and the highest 2% start at about 0.35. For the sample, the highest values were picked, then their nearest neighbours and some sequences at random.
Target: T1, Stb5 (UniProt P38699)
T1 sequence: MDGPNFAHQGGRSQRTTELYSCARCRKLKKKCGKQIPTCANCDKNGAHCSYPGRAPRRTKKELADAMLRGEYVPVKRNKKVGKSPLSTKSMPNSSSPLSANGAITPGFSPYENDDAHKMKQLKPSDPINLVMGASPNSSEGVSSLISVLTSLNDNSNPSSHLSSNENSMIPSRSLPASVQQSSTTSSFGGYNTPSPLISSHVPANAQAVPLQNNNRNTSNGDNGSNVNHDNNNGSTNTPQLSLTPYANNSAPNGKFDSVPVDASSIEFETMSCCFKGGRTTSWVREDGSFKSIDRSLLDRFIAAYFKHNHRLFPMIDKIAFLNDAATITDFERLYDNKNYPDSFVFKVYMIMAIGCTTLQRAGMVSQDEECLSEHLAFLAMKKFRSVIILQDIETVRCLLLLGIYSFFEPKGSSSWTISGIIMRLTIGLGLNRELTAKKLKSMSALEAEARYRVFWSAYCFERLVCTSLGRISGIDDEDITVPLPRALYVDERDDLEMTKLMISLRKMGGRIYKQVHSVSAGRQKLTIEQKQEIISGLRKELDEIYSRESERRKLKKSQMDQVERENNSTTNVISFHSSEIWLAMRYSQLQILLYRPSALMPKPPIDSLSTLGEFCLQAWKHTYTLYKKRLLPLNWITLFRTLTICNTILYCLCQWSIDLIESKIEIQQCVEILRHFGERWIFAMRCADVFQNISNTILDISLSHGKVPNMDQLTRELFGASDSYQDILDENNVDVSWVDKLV
Test: PBM E-score (8-mer binding enrichment) (E-score (-0.5 to 0.5)); higher = stronger / more preferred TF binding
Details: protein concentration: 200 nM; construct: GST-full length
Procedure, shortened: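 Yeast transcription factors, full-length or as DNA-binding domains, were expressed with a GST tag using PURExpress in vitro transcription/translation. At about 100-200 nM they were applied to universal all-10-mer Agilent arrays, double-stranded by primer extension on fresh or once-stripped slides. Fluorescent anti-GST detected bound protein, and masliner normalised the scans. E-scores for ungapped eight-base words, pooled with reverse complements, came from the Universal PBM Analysis Suite.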

Sequence	PBM E-score
AATACTGA	-0.19
AATAGAAT	-0.187
AGGTCGCA	0.0143
CCCCCAGG	-0.281
CATGTTCA	-0.334
GTGCACCA	-0.17
AATCCCGG	0.352
CAGTCTAA	0.00323
GGGTGTTA	0.25
AAAAGCCC	0.324
AGTGCCGC	0.381
AGTCGGTA	0.36
CTCGGCAC	0.187
CCCGCTAC	0.216
CGTAGTAC	0.0304
ATTAAGAA	0.0289
CAGCGTGC	0.0885
ACTGAAGG	-0.139
ATGTCCGG	0.415
GCGCCGCC	0.331
ACCCTAGG	-0.165
AAACCGCC	0.302

Sequence	PBM E-score
GCTCCGGA	0.368
GGGAGTCA	-0.163
AGCTGTTC	-0.207
ACACCGCT	0.419
AGGCGGTA	0.287
ATGCCGGA	0.373
ATCACCAG	-0.0626
GACCGGGC	0.211
AACGCCGT	0.437
ACTCCGGA	0.355
GGGTGTCA	-0.073
ACGCCAGC	-0.181
CGCCGCGA	0.289
AACCCGGG	0.262
AGGGAGTA	-0.109
GCCTAGTA	-0.0419
GTCGCCGA	0.19
GGGATCTA	0.0662
CCCCCCCA	-0.263
GGACTTAC	0.358
ATGGCAAC	-0.184
CGTCTAAA	-0.027

Sequence	PBM E-score
AATTCTCG	-0.186
GATTTGAC	0.0761
CATGCCGG	0.344
CCATGGGC	-0.0701
CGGCGGTA	0.451
GGGGGGTA	0.0523
ATCCGGAC	0.258
ACAGCACC	0.202
AGCGGTAC	0.347
GAATTCTA	-0.248
CATCGGGG	0.313
CTAAAGGA	0.0339
CTAACACC	0.401
CTGCCGAC	0.15
ACCCCAAA	-0.179
GTTATCGA	-0.0558
CTTCACAC	-0.0447
ATCGGACC	0.398
GCCGACCC	0.267
CCTCCATC	-0.18
AGAATCTG	-0.0539
GGGGAATA	0.174

Sequence	PBM E-score
AGTGATAA	-0.0882
GGAGTTAA	0.398
TAAATGCA	-0.18
ATAGCCGC	0.312
CGCGGGGC	0.321
GCACCTCA	-0.199
ATATGTCG	0.083
AGGGGCGA	-0.0945
ACGGTCAG	-0.0787
ATCCCGAT	0.238
GGCGGAAC	0.25
AAATTCGA	0.0745
CCAACCTC	-0.111
CGCCTGTC	-0.0556
AAGATACG	-0.0742
CAGTTGCC	-0.0751
CGTCCGCC	0.338
GACACCAA	-0.124
CCCACAGC	-0.146
CGGTCATA	0.448
